According to PubChem BioAssay AID1159580 (chemical genetic matrix, 2015):
Among all 5,500 compounds or so, about 2,000 (36%) were called active. Inconclusive results (about 18%) are left out. No stated cut-off is given here; in the data, active means normalized growth mostly below about 0.91 (no sharp cut-off); inconclusive means no clear call, values can overlap the other calls; inactive means mostly above about 0.92. This is one part of the list.

Test: chemical genetic growth profiling, strain panel (AID 1159580);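 further: tested at 20 µM; growth read once vehicle control cultures reached saturation at 30 °C; 1 = growth at the plate median or of vehicle wells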
Details: S. cerevisiae deletion strains, growth OD

Measured: normalized growth

[N-]=[N+]=CC(=O)OCC(N)C(=O)O (centres undefined)
inactive: locus YAL021C, strain ccr4, stronger effect = lower value 0.994 | locus YAL026C, strain drs2, stronger effect = lower value 0.988 | locus YAL030W, strain snc1, stronger effect = lower value 1.02 | locus YBL061C, strain skt5, stronger effect = lower value 1.01 | locus YBR009C, strain hhf1, stronger effect = lower value 0.979 | locus YBR023C, strain chs3, stronger effect = lower value 0.995 | locus YBR171W, strain sec66, stronger effect = lower value 1.02 | locus YBR231C, strain swc5, stronger effect = lower value 1.03 | locus YBR279W, strain paf1, stronger effect = lower value 0.98 | locus YCL011C, strain gbp2, stronger effect = lower value 0.983 | locus YCL016C, strain dcc1, stronger effect = lower value 0.958 | locus YCL061C, strain MRC1, stronger effect = lower value 1.02 | locus YCL069W, strain vba3, stronger effect = lower value 1 | locus YCR088W, strain abp1, stronger effect = lower value 1.01 | locus YDL005C, strain med2, stronger effect = lower value 0.992 | locus YDL040C, strain nat1, stronger effect = lower value 1 | locus YDR001C, strain nth1, stronger effect = lower value 0.995 | locus YDR069C, strain doa4, stronger effect = lower value 1.03 | locus YDR137W, strain rgp1, stronger effect = lower value 0.99 | locus YDR159W, strain sac3, stronger effect = lower value 0.978 | locus YDR195W, strain ref2 1.03 | locus YDR297W, strain sur2, stronger effect = lower value 1.02 | locus YDR334W, strain swr1, stronger effect = lower value 1 | locus YDR335W, strain msn5, stronger effect = lower value 1.01 | locus YDR392W, strain spt3, stronger effect = lower value 0.931 | locus YEL003W, strain gim4, stronger effect = lower value 1.01 | locus YEL037C, strain rad23, stronger effect = lower value 1 | locus YEL061C, strain CIN8 (second series), stronger effect = lower value 1 | locus YER015W, strain faa2, stronger effect = lower value 1.01 | locus YER016W, strain bim1, stronger effect = lower value 0.995 | locus YER111C, strain swi4, stronger effect = lower value 1 | locus YER155C, strain BEM2 (second series), stronger effect = lower value 1.05 | locus YFR010W, strain ubp6, stronger effect = lower value 1.01 | locus YGL167C, strain pmr1, stronger effect = lower value 1.02 | locus YGL173C, strain kem1, stronger effect = lower value 1.02 | locus YGL227W, strain vid30, stronger effect = lower value 1.01 | locus YGL240W, strain doc1, stronger effect = lower value 1.04 | locus YGL253W, strain hxk2, stronger effect = lower value 0.973 | locus YHR013C, strain ard1, stronger effect = lower value 1.01 | locus YHR027C, strain rpn1, stronger effect = lower value 0.995 | locus YHR030C, strain SLT2, stronger effect = lower value 0.967 | locus YHR079C, strain IRE1, stronger effect = lower value 0.977 | locus YHR142W, strain chs7, stronger effect = lower value 0.976 | locus YJL092W, strain hpr5, stronger effect = lower value 1.01 | locus YJL095W, strain BCK1 (second series), stronger effect = lower value 1.01 | locus YJL095W, strain BCK1, stronger effect = lower value 0.977 | locus YJL115W, strain asf1, stronger effect = lower value 1.01 | locus YJL129C, strain trk1, stronger effect = lower value 1.01 | locus YJL154C, strain vps35, stronger effect = lower value 1 | locus YJL164C, strain tpk1, stronger effect = lower value 0.985 | locus YJL166W, strain qcr8, stronger effect = lower value 1.05 | locus YJR066W, strain TOR1, stronger effect = lower value 0.936 | locus YKL160W, strain elf1, stronger effect = lower value 1.02 | locus YKR026C, strain gcn3, stronger effect = lower value 1 | locus YKR091W, strain srl3, stronger effect = lower value 1.01 | locus YLL001W, strain dnm1, stronger effect = lower value 1.04 | locus YLL026W, stronger effect = lower value 1.01 | locus YLL041C, strain sdh2, stronger effect = lower value 1 | locus YLR027C, strain aat2, stronger effect = lower value 1.01 | locus YLR113W, strain HOG1, stronger effect = lower value 0.964 | locus YLR221C, strain rsa3, stronger effect = lower value 0.976 | locus YLR258W, strain gsy2, stronger effect = lower value 0.994 | locus YLR262C, strain YPT6 (second series), stronger effect = lower value 1.02 | locus YLR320W, strain mms22, stronger effect = lower value 0.991 | locus YLR342W, strain FKS1, stronger effect = lower value 1.04 | locus YLR357W, strain rsc2, stronger effect = lower value 1 | locus YLR370C, strain arc18, stronger effect = lower value 1.01 | locus YLR384C, strain iki3, stronger effect = lower value 1 | locus YML120C, strain ndi1, stronger effect = lower value 1 | locus YMR058W, strain fet3, stronger effect = lower value 1.01 | locus YMR125W, strain sto1, stronger effect = lower value 0.984 | locus YMR129W, stronger effect = lower value 0.999 | locus YMR205C, strain PFK2, stronger effect = lower value 1.03 | locus YMR231W, strain pep5, stronger effect = lower value 1 | locus YNL071W, strain lat1, stronger effect = lower value 0.992 | locus YNL183C, strain NPR1, stronger effect = lower value 0.937 | locus YNL209W, strain ssb2, stronger effect = lower value 0.989 | locus YNL248C, strain rpa49, stronger effect = lower value 0.976 | locus YNL322C, strain KRE1 (second series), stronger effect = lower value 0.999 | locus YNR049C, strain mso1, stronger effect = lower value 1 | locus YOR001W, strain rrp6, stronger effect = lower value 1.02 | locus YOR070C, strain gyp1, stronger effect = lower value 0.995 | locus YOR080W, strain dia2, stronger effect = lower value 1.02 | locus YOR083W, strain WHI5, stronger effect = lower value 0.992 | locus YOR106W, strain vam3, stronger effect = lower value 1.03 | locus YOR231W, strain MKK1, stronger effect = lower value 0.976 | locus YOR265W, strain rbl2, stronger effect = lower value 0.998 | locus YOR270C, strain vph1, stronger effect = lower value 1.03 | locus YOR290C, strain snf2, stronger effect = lower value 0.961 | locus YPL051W, strain arl3, stronger effect = lower value 1.01 | locus YPL078C, strain atp4, stronger effect = lower value 1.03 | locus YPL106C, strain sse1, stronger effect = lower value 0.966 | locus YPL240C, strain hsp82, stronger effect = lower value 0.99 | locus YPL256C, strain CLN2, stronger effect = lower value 1
